Among the data in PubChem BioAssay AID1778 (Sanford-Burnham Center for Chemical Genomics, 2009) are inhibition values, retold here.

SMILES strings stand for the structures. Screen size: about 290,000 compounds; about 260 (0.09%) were called active. The sample holds actives, similar compounds and a random draw of the others, so the mix is not that of the screen. Cut-off read from the data, not from the text of the source: active = inhibition above about 50%; inactive = the rest. Potency and affinity values are given separately.

Chain of Kappa-type opioid receptor (Homo sapiens) (P41145 whole entry, looked up): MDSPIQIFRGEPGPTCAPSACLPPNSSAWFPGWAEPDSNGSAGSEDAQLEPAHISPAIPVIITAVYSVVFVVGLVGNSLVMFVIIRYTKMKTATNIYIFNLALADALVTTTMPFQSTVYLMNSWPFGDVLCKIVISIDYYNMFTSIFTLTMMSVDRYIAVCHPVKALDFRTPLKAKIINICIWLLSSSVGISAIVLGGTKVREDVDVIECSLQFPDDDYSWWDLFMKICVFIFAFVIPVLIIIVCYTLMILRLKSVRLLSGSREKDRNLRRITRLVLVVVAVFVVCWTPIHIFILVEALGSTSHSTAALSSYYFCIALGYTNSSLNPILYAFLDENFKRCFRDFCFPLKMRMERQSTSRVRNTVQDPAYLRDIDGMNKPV

The test addresses Kappa-type opioid receptor (Homo sapiens) (UniProt P41145). The experiment in a line: KOR antagonists, beta-arrestin recruitment, cell-based, luminescence, uHTS (AID 1778). To be noted: antagonist mode, active compounds read high; at 10 µM unless noted.
With `C=CCN1C(=O)C(CC(=O)O)SC1=Nc1ccc(C(=O)O)cc1` (stereo not drawn), the inhibition (commonly the relative decrease from the control value, in per cent) is 5.3% (inactive).

For `Cc1ccc(NC2=C(Cl)C(=O)c3ccccc3C2=O)cc1`, the inhibition is 37.4% (inactive).

For the molecule `Cc1ccc(NC(=S)NCCCN2CCOCC2)cc1C`, the inhibition was 50% (active).

Consider `Cc1cc(NS(=O)(=O)c2ccc(NC(=O)c3ccc(Cl)cc3Cl)cc2)no1`, for which the inhibition is -5.5% (inactive).

With `CC(Oc1ccc(Br)cc1)C(=O)NCc1ccccn1` (stereo not drawn), the inhibition is -23.9% [at 20 µM] (inactive).

As for `Cc1[nH]nc2c1C(c1ccccc1F)CC(=O)N2` (stereo not drawn), the inhibition is -21.3% (inactive).

For the molecule `Cc1ccc(C)c(N=Nc2ccc(O)c3ncccc23)c1`, the inhibition was 60.4% (active).

With `COc1ccc(NC(=O)C(Cl)=C(Cl)Cl)cn1`, the inhibition was 8% (inactive).

As for `O=c1[nH]c(-c2ccccn2)nc2ccccc12`, the inhibition is 13.8% (inactive).

Turning to `CSc1ccc(NC(=O)N2CC=C(n3c(=O)[nH]c4ccccc43)CC2)cc1`, the inhibition was 90.6% (active).

For the molecule `O=Nc1ccc(O)c2ncccc12`, the inhibition was 7.2% (inactive).

On to `Cc1ccc(CNC(=O)C2CCCN(c3nc(C)cc(C)n3)C2)cc1` (stereo not drawn), for which the inhibition is -35.8% [at 20 µM] (inactive).

With `Cn1ccnc1SCc1nc2c(cnn2-c2ccccc2)c(=O)[nH]1`, the inhibition was -17.7% (inactive).

Consider `CCOc1ccc(C(=O)NC2CC3CCCC(C2)N3CC(C)C)cc1` (stereo not drawn), for which the inhibition was -39% (inactive).

Take `COc1ccc(SCC(=O)c2cc(C)c(OC(=S)N(C)C)c(C)c2)cc1`: the inhibition was -46.3% (inactive).

Regarding `Cc1ccc(/C=C2\SC(=S)N(c3c(C)n(C)n(-c4ccccc4)c3=O)C2=O)cc1`, the inhibition was -2.4% (inactive).

Regarding `Cc1ccc(S(=O)(=O)Nc2ccnc3ccccc23)cc1`, the inhibition is 6.9% (inactive).

Regarding `O=C(OCn1ncc(Cl)c(Cl)c1=O)c1ccc(F)cc1`, the inhibition is 5.2% (inactive).

Regarding `COCC1CCN(C(=O)c2cc(COc3ccc(-n4cncn4)cc3)on2)C1` (stereo not drawn), the inhibition is -15.5% (inactive).

As for `CCC(C)(C)NC(=O)C1CCN(c2nc(OC)nc(OC)n2)CC1`, the inhibition is -16.1% (inactive).

`COc1ccccc1/C=N/N1C(=O)c2cccc3cccc(c23)C1=O`: the inhibition is -44.5% (inactive).

In the case of `Cc1cc2nnc(SCC(=O)Nc3cc(S(=O)(=O)N4CCOCC4)ccc3Cl)n2c2ccccc12`, the inhibition is -21.8% (inactive).

As to `O=C(NCC1CCCO1)C(c1ccc(F)cc1)N(Cc1ccc2c(c1)OCO2)C(=O)c1ccc(CN2CCOCC2)o1` (stereo not drawn), the inhibition was -17.9% [at 20 µM] (inactive).

For `CCCC(=O)OCCNc1cc(SCc2ccco2)c2nonc2c1[N+](=O)[O-]`, the inhibition was 9.3% (inactive).

For the molecule `Cc1c(C(=O)Nc2ccc3c(c2)OCO3)oc2ccccc12`, the inhibition is -1.2% (inactive).

As to `COc1ccc(/C=C/C(=O)OCC(=O)N2CC(=O)Nc3ccccc32)cc1S(=O)(=O)N1CCOCC1`, the inhibition is -27.5% (inactive).

On to `COc1ccc(/C=C/c2ccc3c(Br)ccc(O)c3n2)cc1`, for which the inhibition is 0.3% (inactive).

As to `Cc1ccc(NC(=S)NCCN2CCOCC2)cc1C`, the inhibition is 16.7% (inactive).
